# BRCA1 expr up: BRCA1 expression activation; MCF7-BRCA1-FFLuc reporter, luminescence, 48 h; response scale: scaled: vehicle 0%, 10 µM genistein 100%; Potency, µM (doses to about 46.1 µM), inactives show top-dose activation, usual class: activators; 1.1% of 380,000 active; note: potency is the fitted concentration of half-maximal effect; nearly all actives have a fitted effect of over 80% in size
#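 MCF7 cells carrying a BRCA1-firefly luciferase reporter (2000 cells/well, phenol-red free MEM) were attached for 2 h at 37 °C, then given compounds for 48 h. Luminescence was read 15 min after luciferase reagent; activity normalized to genistein (10 microM) and DMSO.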
# B2AR arrestin: recruits beta-arrestin to the human beta2-adrenergic receptor | beta-arrestin recruitment to beta2AR, cell-based reporter | Potency, µM (doses to about 46.1 µM), for the others: at the highest dose activation, actives largely listed as activators | 0.02% of 330,000 active | AID 492947;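 note: potency is the fitted concentration of half-maximal effect; 0% = DMSO controls and full agonism = EC100 isoproterenol or metaproterenol; nearly all actives have a fitted effect of over 65% in size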
# Target sequence (P07550 whole entry, looked up): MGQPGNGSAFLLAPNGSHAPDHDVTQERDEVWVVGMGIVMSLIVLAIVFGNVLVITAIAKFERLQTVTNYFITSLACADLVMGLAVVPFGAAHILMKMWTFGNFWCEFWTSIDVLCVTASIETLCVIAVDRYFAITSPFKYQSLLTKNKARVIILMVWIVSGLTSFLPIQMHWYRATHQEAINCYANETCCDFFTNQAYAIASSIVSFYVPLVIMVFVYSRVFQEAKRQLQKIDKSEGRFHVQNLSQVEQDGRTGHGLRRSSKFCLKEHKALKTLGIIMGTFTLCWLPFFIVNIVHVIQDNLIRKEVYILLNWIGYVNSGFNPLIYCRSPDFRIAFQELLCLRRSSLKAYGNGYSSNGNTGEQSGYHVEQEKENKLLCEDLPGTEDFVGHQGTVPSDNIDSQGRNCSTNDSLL
# PTHR1 ag: activates the human parathyroid hormone receptor PTHR1; 0.075% of 410,000 active; Potency, µM (highest dose often 115 µM), for inactives: top-dose activation, hits mostly activators; HEK293 GP2 PTHR1 cells, GloSensor cAMP luminescence, 1 h; Q03431; note: potency is the fitted concentration of half-maximal effect; nearly all actives have a fitted effect of over 55% in size
#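 HEK-293-derived GP2 cells expressing PTHR1 and a GloSensor cAMP reporter, 3,000/well, plated overnight, given luciferin plus IBMX (each 0.5 mM as added) for 1 h at 37 °C, then compound for 1 h at 37 °C. Luminescence was read after 15 min at room temperature.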
# D3 ag: activates the human D3 dopamine receptor | AID 652048 | max activation, % | 0.58% of 410,000 active | D3R DiscoveRx beta-arrestin cells, luminescence, 90 min; in the data active = max activation above about 30%; note: 0% is about no effect
#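 Agonist mode: compounds and dopamine controls were applied to plated cells for 90 min at 37 degrees C after an overnight attachment at 1500 cells/well. Luminescent read-out followed 30 - 60 minutes at room temperature with DiscoveRx detection reagent.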
# DRD3 antagonist: blocks the human D3 dopamine receptor | D3R cells, DiscoveRx beta-arrestin luminescence, antagonist mode; active compounds read low | P35462 | AID 652054 | max response, negative = inhibition, % | 2.5% of 360,000 active; in the data active = max response below about -50%; inconclusive = no clear call, values can overlap the other calls; note: % is set by controls: 0 for no effect and ±100 for the full control effect
#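 Cells plated overnight at 1500 cells/well, then exposed to library compounds with dopamine controls for 90 minutes at 37 degrees C. DiscoveRx reagent added for 30–60 minutes at room temperature; luminescence read, quantitative HTS format.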
# RGS4 inhibitor: inhibitors of human regulator of G protein signaling 4; P49798; Transcreener GDP fluorescence polarization, RGS4-accelerated GTP hydrolysis; Potency, µM (doses to about 114 µM), for the others: top-dose activity change, negative = inhibition, usual class: inhibitors; 0.039% of 390,000 active; note: potency is the fitted concentration of half-maximal effect; % is set by controls: 0 for no effect and ±100 for the full control effect; nearly all actives have a fitted effect of over 75% in size
# Target sequence (P49798 whole entry, looked up): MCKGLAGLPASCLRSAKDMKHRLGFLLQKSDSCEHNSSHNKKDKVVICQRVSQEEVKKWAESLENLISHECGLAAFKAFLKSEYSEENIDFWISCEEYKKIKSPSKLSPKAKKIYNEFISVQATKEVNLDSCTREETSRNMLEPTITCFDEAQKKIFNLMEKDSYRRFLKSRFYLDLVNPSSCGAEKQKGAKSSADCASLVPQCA
#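 MLSMR compounds (23 nl, pin-transferred) preincubated 10 min at room temperature with a 500nM (2x) first reagent, then RGS4 at 900nM (2x) plus Transcreener GDP mix added; fluorescence polarization (620/688 nm) read before and after 90 min at 30 °C.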
# * = called active by the depositor; i = inactive; ? = inconclusive; / = no result shown; ! = not confirmed by another sample; [ ] = dose if it differs, or a comment. A selection: hits, their analogues and other compounds. The true share with any hit is near 3.7%. Unless noted, calls come from the whole dose curve; as a rule, active = well fitted curve in the direction sought with a large enough effect; inconclusive = small, poorly fitted or top-dose-only effect, or another doubt; inactive = no such curve, though single readings can be large; an effect the other way counts as inactive or inconclusive.
SMILES,BRCA1 expr up,B2AR arrestin,PTHR1 ag,D3 ag,DRD3 antagonist,RGS4 inhibitor
C=C(CC[C@@H](O)C(C)(C)O)[C@H]1CC[C@]2(C)[C@@H]1CCC1[C@@]3(C)CCC(=O)C(C)(C)C3CC[C@]12C (stereo not given in full),0%,0%,i,43*,19,0%
COc1ccc(C)cc1NC(=O)C1CC(=O)N(CCc2ccccc2)C1 (stereo not given),0%,0%,-10%,40*,-6,27%
O=C(OCC(=O)N1CCCC1)c1ccccc1O,20µM*,0%,i,0,4,-4%
O=C(CCc1nc(-c2ccccc2Cl)no1)NCc1ccco1,6%,0%,10%,10,-5,34%
COc1ccc(NC(=O)C[C@H]2C(=O)N(c3ccccc3)C[C@@H]2C)cc1,7%,/,-13%,6,35,/
CCCCc1ccc(NC(=S)Nc2ccc(Nc3ccc(OC)cc3)cc2)cc1,-63%,0%,6%,-5,-80*,-2%
C[C@H]1NC(=O)[C@]2(C)[C@@H](c3ccccc3)[C@H]3COc4ccccc4[C@@H]3N2C1=O,13%,/,-25%,9,4,-15%
Cc1ccc(CNC(=O)Nc2ccccc2)cc1,3.5µM*,0%,-12%[57.5 µM],1,3,-37%
COc1ccc(OCc2nc3c4c(-c5ccccc5)c(-c5ccccc5)oc4ncn3n2)cc1,/,/,?,-17,/,-6%
COC(=O)C1=C(C)N(CCc2cc(OC)c(OC)c(OC)c2)C(=O)N[C@H]1c1ccccc1,15%,/,i,16,27,-1%
CCOC(=O)c1nnn(-c2nonc2N)c1COc1ccc(F)cc1,0%,0%,i,25,-9,25%
COc1cc(C)c(CN2CCC(Cc3ccccc3)CC2)cc1C,0%,0%,-5%,-25,?,16%
O=C(Oc1ccc(Cl)c2cccnc12)c1ccco1,-68%,?,-24%[57.5 µM],-40,-138*,2%
COc1cccc2cc(NC(=O)C3CCCCC3)c(=O)oc12,6.3µM*,0%,-55%[57.5 µM],3,4,0%
O=C(Nc1ccccc1Cl)NC1CCCCCCC1,14µM*,0%,-12%,2,9,17%
COc1ccc2ccccc2c1C=NN1CCCCC1,-4%,/,i,-2,0,/
Cc1c(C(=O)Nc2ccc(F)cc2F)sc2nc3n(c(=O)c12)N=C(c1ccccc1)CS3,/,/,i,-4,/,0%
Nc1nc(SCC(=O)c2ccc(Cl)cc2)c2ncn(C3OC(CO)C(O)C3O)c2n1 (stereo not given),-14%,/,i,1,-13,-5%
CC12CCC3C(CCC4CC(O)CCC43C)C1CC(O)C2 (stereo not given),-13%,/,-13%,31*,82,1%
CCOc1ccc(S(=O)(=O)N2CCC(C(=O)NCC3CCCO3)CC2)cc1C (stereo not given),-30%,-1%,i,-9,-14,8%
Cc1ccc2c(c1)NC(=O)C(CC(=O)NCCCN1CCN(c3cc(Cl)ccc3C)CC1)O2 (stereo not given),-57%,0%,-32%,-9,-72*,-20%
CC(C)c1nc2sc3c(=O)[nH]cnc3c2c2c1CCCC2,-17%,1%,i,5,27,-7%
CCc1nnc(NC(=O)c2nc(S(=O)(=O)Cc3ccc(C)cc3)ncc2Cl)s1,-42%,0%,-20%,-19,-50*,?
CCNC(=O)C1(C)CCCN1C(=O)c1ccc2c(c1)OCO2 (stereo not given),14%,/,-10%,87*,6,/
COCCNc1nc(Oc2cccc3ccccc23)c2sccc2n1,-25%,/,-14%,54*,-5,/
SMILES,BRCA1 expr up,B2AR arrestin,PTHR1 ag,D3 ag,DRD3 antagonist,RGS4 inhibitor
Cc1nn(-c2ccccc2)c(/N=C/c2ccc(O)cc2)c1-c1ccccc1,5.6µM*,0%,-21%,4,16,-53%
O=C(Oc1c(CN2CCOCC2)cc(Cl)c2cccnc12)c1ccccc1Br,-76%,?,i,-28,-80*,-17%
CC/C=C(\C(=O)N[C@@H]1C(=O)N2C(C(=O)OCOC(=O)C(C)(C)C)=C(COC(N)=O)CS[C@H]12)c1csc(N)n1,/,/,/,-30,/,/
CCN(CC)CCOC(c1ccccc1)c1ccc(C)cc1 (stereo not given),-3%,1%,i,-7,-28,11%
COc1cccc(C(=O)N2CCN(C(=O)c3cccc4ccccc34)CC2)c1OC,1%,0%,i,6,-6,12%
COc1ccc(CNCCS(=O)(=O)NC2CCCCC2)cc1,-18%,/,-32%,-44,-53*,-13%
Cc1noc(-c2ccc(N3CCCCC3C)c([N+](=O)[O-])c2)n1 (stereo not given),91%,/,i,1,/,-14%
CCOc1ccc(N(CC(=O)Nc2ccc(OC)cc2)S(C)(=O)=O)cc1,?,-1%,-10%,-8,0,-38%
CCc1ccc(-c2ccc(SCc3ccccn3)nn2)cc1,5µM*,0%,-33%,9,-16,39%
Cc1nc(C(F)(F)F)ccc1C(=O)N1CCCC1(C)C(=O)NCC(C)C (stereo not given),53%,/,i,6,0,/
CCCCSc1nnc2nc(C)cc(C)n12,69%,-1%,-16%,4,-58*,29%
COc1cccc(C(=O)NCCS(=O)(=O)NC2CCCC2)c1,-2%,0%,i,-9,-74*,-9%
OCc1ccccc1OCCCN1CCC(Cc2ccccc2)CC1,2%,0%,-14%,-25,-66*,10%
COc1ccccc1N1CCN(Cc2ccc(OC)c(OC)c2OC)CC1,4%[1.84 µM],-1%,-2%,-9,-51*,14%
COc1ccc(CC(=O)NNC(=O)COc2ccc(Cl)cc2C)cc1S(=O)(=O)N1CCOCC1,-13%,-1%,-40%,-4,0,17%
CCOc1ccc(/C=N/NC(=O)c2ccccc2C)cc1CN1CC2CC(C1)c1cccc(=O)n1C2 (stereo not given),-2%,0%,-13%,-8,36,3%
CCc1nnc(NC(=O)c2nc(S(=O)(=O)Cc3ccccc3)ncc2Cl)s1,0%,0%,-21%,-9,0,-17%
O=C(c1ccco1)N1CCN(C2CN(Cc3ccc(F)cc3)S(=O)(=O)C2)CC1 (stereo not given),13%,/,-6%,-7,0,/
CCNC(C(=O)c1c[nH]c2c(CC)cccc12)c1ccccc1 (stereo not given),-22%,0%,-20%,-15,-14,12%
O=C(N/N=C/c1ccccn1)c1cc(-c2ccc(Cl)cc2)nc2ccccc12,-76%,2%,i,-26,-67*,-9%
Cc1c(O)nc(SCC(=O)Nc2nccs2)n(-c2ccccc2F)c1=O,-6%,0%,-46%,-2,-27,-13%
CCCc1c(C(=O)N/N=C(\C)c2ccccn2)nnn1-c1nonc1N,-75%,/,i,-13,-85*,/
Fc1ccc(Sc2nc(-c3ccccc3)nnc2C(F)(F)F)cc1,-94%,0%,-8%,-17,-88*,12%[11.4 µM]

# High-throughput results deposited in PubChem BioAssay by National Center for Advancing Translational Sciences (NCATS).
